Measured values: PubChem BioAssay (NCATS)
Results filed as inconclusive are left out. The source made the active and inactive calls. Calls come from the whole dose curve; as a rule, active = well fitted inhibition curve with a large enough effect; inconclusive = small, poorly fitted or top-dose-only effect; inactive = flat fitted curve, though single readings scatter. *1 amine or outer side, *2 acyl side, *3 side chain or, on linkers, in order; H or OH if unused. Where a SMILES comes first, the peptide text is derived from it. Bridges are numbered along the chain shown (N, C = ends). [ ]: non-standard residue; d: D form. The star is where a group is joined. ξ: configuration not given here. X5 = NC1=N[C@@H]([C@H](N[*:1])C(=O)[*:2])C[C@H](O)N1; ΔAla(Z-3-ureido) = NC(=O)N/C=C(\N)C(=O)O; d(aThr) = C[C@@H](O)[C@@H](N)C(=O)O; ξThr(3R) = C[C@@H](O)C(N)C(=O)O; β3hOrn = NCCC[C@H](N)CC(=O)*; X3 = CC[C@@H](C)CCCCC(=O)*; X2 = CC[C@H](C)CCCCC(=O)*; dDab = NCC[C@@H](N)C(=O)O; Dab = NCC[C@H](N)C(=O)O; Dap = NC[C@H](N)C(=O)O

Target: Voltage-gated inwardly rectifying potassium channel KCNH2 (Homo sapiens) (UniProt Q12809)
Assay: qHTS Assay for Small Molecule Inhibitors of the Human hERG Channel Activity (AID 588834);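 note: lower thallium flux fluorescence means stronger hERG block; nearly all actives have a fitted effect of over 50% in size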; for activity change, negative = inhibition: top concentration of the series differs between compounds
Conditions: U2OS BacMam hERG, FluxOR thallium flux fluorescence; series mostly up to 46.1 µM; activity change, negative = inhibition: at the top concentration
Source text: NIH Chemical Genomics Center [NCGC]
National Institutes of Environmental Health Sciences [NIEHS]
National Toxicology Program [NTP]
We have developed a 1536-well cell-based assay for quantitative high throughput screening (qHTS) to determine in vitro hERG channel blockage as a measure of cardio toxicity with small molecules. This particular assay uses the U2OS cell line which is derived from human osteosarcoma.
NCGC Assay Protocol Summary:
HERG assay (FluxORTM thallium flux assay) was initially developed by Invitrogen/Molecular Probes, and then miniaturized into 1536-well plate in a homogeneous format by NCGC. This assay measures the activity of potassium channel using thallium dye (FluxOR) flux as surrogate measurement for potassium into the cells with a FDSS-7000 kinetic plate reader (Hamamatsu Corp., Hamamatsu City, Japan). The hERG ion channel is transduced into mammalian cells (U2OS) using a baculovirus (Bacmam) construct harboring the hERG K+ ion channel. So far we screened LOPAC1280 library (Sigma), the NTP collection of 1408 compounds, and the NCGC Pharmaceutical Collection (NPC), in which many well defined HERG blockers are present. The rank order potencies of many of these compounds are similar to that of other HERG assays (membrane potential, Rb+ flux, patch clamp, etc). This quick and homogeneous assay is also found to be sensitive, specific, and robust.
Using the FluxORTM thallium flux assay, the activity of potassium channel using thallium dye (FluxOR) flux as surrogate measurement for potassium into the cells was measured in the U2OS cell line transduced with hERG K+ ion channel using a baculovirus (Bacmam) using Opti-MEM medium (Invitrogen) containing 2% fetal calf serum (FCS, HyCone) following loading buffer addition, compound treatment for around 10 minutes and finally adding stimulation buffer. The assay was performed in black clear Kalypsys 1536-well plates. In the screen, Astemizole was used as positive controls. Library compounds were measured for their ability to cause hERG channel blockage in the cell line, as reflected by a decrease in fluorescence intensity, in a concentration-dependent manner. […] AC50 values were determined from concentration-response data modeled with the standard Hill equation.
qHTS protocol for hERG-U2OS cellular assay
[Step] [Parameter] [Value] [Description]
1. Day 1: Replace medium in 70-80% confluent T225 flask with 2.5 mL of hERG-BacMam virus plus 12.5 mL of phosphate buffered saline (PBS) (corresponding roughly to a multiplicity of infection ratio of 100 virus particles/cell)
2. Incubation: 4 hrs @ room Temperature in Dark
3. Reagent; Remove virus; wash once with 25 ml DPBS
4. Reagent; 35 ml culture medium
5. Incubation; 37 °C overnight
6. Day2: Reagent; 3 uL; 2000 U2OS cells/well
7. Time; 4 hr; 37 °C incubation
8. Loading buffer; 1 uL; 0.7X;
9. Incubation: 1hr @ RT in Dark.
12. Time; 10min; 37 °C incubation
13. Read fluorescence Intensity on FDSS for 10 Sec with 1 sec interval
14. Reagent; 1 uL; stimulation buffer
15. Read fluorescence Intensity on FDSS for 2 min with 1 sec interval
16. Detection; Fluorescence Intensity; FDSS
% is set by controls: 0 for no effect and ±100 for the full control effect; potency is the fitted concentration of half-maximal effect.

Voltage-gated inwardly rectifying potassium channel KCNH2 (Homo sapiens), sequence (Q12809 whole entry, looked up): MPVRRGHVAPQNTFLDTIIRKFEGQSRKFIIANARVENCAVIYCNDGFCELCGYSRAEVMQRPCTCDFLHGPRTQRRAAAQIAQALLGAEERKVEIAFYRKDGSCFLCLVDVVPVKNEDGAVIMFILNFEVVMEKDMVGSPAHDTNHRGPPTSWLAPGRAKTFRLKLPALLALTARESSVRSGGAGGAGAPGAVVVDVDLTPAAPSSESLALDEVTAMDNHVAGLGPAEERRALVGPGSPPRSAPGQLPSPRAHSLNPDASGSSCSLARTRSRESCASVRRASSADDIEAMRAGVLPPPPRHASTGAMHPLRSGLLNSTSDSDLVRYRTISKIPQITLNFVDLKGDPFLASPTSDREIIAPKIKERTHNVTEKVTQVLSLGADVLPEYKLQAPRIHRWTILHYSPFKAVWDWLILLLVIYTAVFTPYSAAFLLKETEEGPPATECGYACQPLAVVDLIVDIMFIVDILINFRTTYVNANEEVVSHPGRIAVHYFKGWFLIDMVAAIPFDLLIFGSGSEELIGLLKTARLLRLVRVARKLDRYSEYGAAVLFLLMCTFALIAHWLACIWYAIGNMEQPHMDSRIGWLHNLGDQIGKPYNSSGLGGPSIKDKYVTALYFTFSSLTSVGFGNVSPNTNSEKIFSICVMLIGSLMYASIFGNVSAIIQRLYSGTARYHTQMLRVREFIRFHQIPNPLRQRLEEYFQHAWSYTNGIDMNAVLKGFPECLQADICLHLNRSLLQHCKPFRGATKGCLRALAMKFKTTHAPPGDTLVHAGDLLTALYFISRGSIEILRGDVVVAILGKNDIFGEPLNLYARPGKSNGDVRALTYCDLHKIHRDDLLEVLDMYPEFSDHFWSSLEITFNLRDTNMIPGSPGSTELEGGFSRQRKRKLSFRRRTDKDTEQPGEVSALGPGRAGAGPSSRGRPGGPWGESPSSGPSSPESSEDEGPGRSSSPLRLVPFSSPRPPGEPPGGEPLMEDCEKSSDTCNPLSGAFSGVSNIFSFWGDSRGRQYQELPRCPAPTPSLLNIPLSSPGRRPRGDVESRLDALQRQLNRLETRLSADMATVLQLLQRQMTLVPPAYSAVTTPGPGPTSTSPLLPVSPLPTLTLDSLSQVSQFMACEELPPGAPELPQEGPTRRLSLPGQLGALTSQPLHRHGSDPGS

| Compound | Potency | activity change, negative = inhibition |
| --- | --- | --- |
| Nc1ccc(N=Nc2ccccc2)c(N)n1 | inactive | – |
| CN=C1C=CC(=C(c2ccc(N(C)C)cc2)c2ccc(N(C)C)cc2)C=C1 | 4.47 µM (active) | – |
| CC(C)c1nc(N(C)S(C)(=O)=O)nc(-c2ccc(F)cc2)c1/C=C/C(O)CC(O)CC(=O)O (stereo not given) | 14.1 µM (active) | – |
| CC(/C=C/C=C(\C)C(=O)O[C@@H]1O[C@H](CO[C@@H]2O[C@H](CO)[C@@H](O)[C@H](O)[C@H]2O)[C@@H](O)[C@H](O)[C@H]1O)=C\C=C\C=C(C)\C=C\C=C(/C)C(=O)O[C@@H]1O[C@H](CO[C@@H]2O[C@H](CO)[C@@H](O)[C@H](O)[C@H]2O)[C@@H](O)[C@H](O)[C@H]1O | – | 2.66% (inactive) |
| CC(CNC(=O)c1cccnc1)NC(=O)c1cccnc1 (stereo not given) | – | 3.09% (inactive) |
| CCCCC(O)c1ccccc1 (stereo not given) | – | -10.1% (inactive) |
| CCN(CC)CCOCCOC(=O)C(CC)(CC)c1ccccc1 | 14.1 µM (active) | – |
| NC[C@H]1O[C@H](O[C@H]2[C@H](O)[C@@H](O[C@H]3O[C@H](CO)[C@@H](O)[C@H](N)[C@H]3O)[C@H](N)C[C@@H]2N)[C@H](N)C[C@@H]1O | – | 0.829% [at 20.6 µM] (inactive) |
| CC(C)(C)CC(C)(C)c1cc(Cc2cc(C(C)(C)CC(C)(C)C)cc(-n3nc4ccccc4n3)c2O)c(O)c(-n2nc3ccccc3n2)c1 | – | 23.9% (inactive) |
| Cc1cc(C)c(NC(=O)C[C@H](CC(=O)O)c2cccc3ccccc23)c(C(=O)N2CCC3(CCCC3)CC2)c1 | – | 4.89% (inactive) |
| NCC[C@H](O)C(=O)N[C@@H]1C[C@H](N)[C@@H](O[C@H]2O[C@H](CN)[C@@H](O)[C@H](O)[C@H]2O)[C@H](O)[C@H]1O[C@H]1O[C@H](CO)[C@@H](O)[C@H](N)[C@H]1O | – | 4.07% (inactive) |
| O=C(OC[C@H]1O[C@@H](OC(=O)c2cc(O)c(O)c(OC(=O)c3cc(O)c(O)c(O)c3)c2)[C@H](OC(=O)c2cc(O)c(O)c(OC(=O)c3cc(O)c(O)c(O)c3)c2)[C@@H](OC(=O)c2cc(O)c(O)c(OC(=O)c3cc(O)c(O)c(O)c3)c2)[C@@H]1OC(=O)c1cc(O)c(O)c(OC(=O)c2cc(O)c(O)c(O)c2)c1)c1cc(O)c(O)c(OC(=O)c2cc(O)c(O)c(O)c2)c1 | 25.1 µM (active) | – |
| CCN(CC)C(=O)[C@]1(c2ccccc2)C[C@@H]1CN | – | 12.1% (inactive) |
| CCc1ncnc2cc(OC)c(OC)cc12 | – | 26.1% (inactive) |
| c1ccc(-n2cnnn2)cc1 | – | 24.4% (inactive) |
| CC[C@@H](C)[C@H](N)C(=O)O | – | 17.3% (inactive) |
| CCN(CC)CCOC[C@H]1O[C@@H](O)[C@H](OCCN(CC)CC)[C@@H](O)[C@@H]1O | – | 3.03% (inactive) |
| CC[C@H](C)CCCCC(=O)N[C@@H](CCN)C(=O)N[C@H](C(=O)N[C@@H](CCN)C(=O)N[C@H]1CCNC(=O)[C@@H]([C@H](C)O)NC(=O)[C@H](CCN)NC(=O)[C@H](CCN)NC(=O)[C@H](CC(C)C)NC(=O)[C@@H](CC(C)C)NC(=O)[C@H](CCN)NC1=O)[C@@H](C)O (X2-[Dab]T[Dab][Dab][Dab][dL]L[Dab][Dab][dT]; lactam 4-C) | – | 1.35% [at 20.6 µM] (inactive) |
| Cc1c(O)c(=O)ccn1C | – | -4.57% (inactive) |
| NCCC[C@H](N)CC(=O)N[C@H]1CNC(=O)[C@H]([C@H]2C[C@H](O)NC(N)=N2)NC(=O)/C(=C/NC(N)=O)NC(=O)[C@H](CO)NC(=O)[C@H](CO)NC1=O (β3hOrn-[Dap]SS[ΔAla(Z-3-ureido)][X5]; lactam 1-C) | – | 21.1% (inactive) |

| Compound | Potency | activity change, negative = inhibition |
| --- | --- | --- |
| C=Cc1ccc(S(=O)(=O)O)cc1 | – | 0.62% (inactive) |
| Cc1nc(NS(=O)(=O)c2ccc(N)cc2)nc(C)c1Br | – | -4.3% (inactive) |
| O=C1c2ccccc2CN2C(=O)c3ccccc3CN12 | – | 8.12% (inactive) |
| CC1=C(/C=C/C(C)=C/C=C/C(C)=C/C=C/C=C(C)/C=C/C=C(C)/C=C/C2=C(C)C[C@@H](O)CC2(C)C)C(C)(C)C[C@H](O)C1 | – | -6.39% (inactive) |
| O=C1N=C2SCCN2C(=O)C1Cc1ccc(Cl)cc1 (stereo not given) | – | -20.3% (inactive) |
| CC[C@@H](C)CCCCC(=O)N[C@H](CCN)C(=O)N[C@@H](C(=O)N[C@H](CCN)C(=O)N[C@@H]1CCNC(=O)C([C@@H](C)O)NC(=O)[C@@H](CCN)NC(=O)[C@@H](CCN)NC(=O)[C@@H](CC(C)C)NC(=O)[C@@H](Cc2ccccc2)NC(=O)[C@@H](CCN)NC1=O)[C@@H](C)O (stereo partly drawn) (X3-[dDab][d(aThr)][dDab][dDab][dDab][dF][dL][dDab][dDab][ξThr(3R)]; lactam 4-C) | – | 2.11% (inactive) |
| OCl | inactive | – |
| CCC(C(=O)NC(N)=O)c1ccccc1 (stereo not given) | – | 10.2% (inactive) |
| CO[C@H]1C[C@H](O[C@H]2[C@H](C)[C@@H](O[C@@H]3O[C@H](C)C[C@H](N(C)C)[C@H]3O)[C@@H](C)C[C@]3(CO3)C(=O)[C@H](C)[C@@H](O)[C@@H](C)[C@@H](C)OC(=O)[C@@H]2C)O[C@@H](C)[C@@H]1O | – | 1.18% [at 20.6 µM] (inactive) |
| O=C(NNCS(=O)(=O)O)c1ccncc1 | – | 3.71% (inactive) |
| O=C1[O][Bi][O]c2ccccc21 | – | 8.65% (inactive) |
| CCCCCCCCCCCCOCCCN | – | 5.9% (inactive) |
| NC(=O)OC[C@@H]1[C@H](NC(=O)/C(=N\OCC(=O)O)c2csc(N)n2)C(=O)N1S(=O)(=O)O | – | 0.525% (inactive) |
| CCC(C)[C@@H](N)C(=O)O (stereo not given in full) | – | -12.1% (inactive) |
| CO/N=C(\C(=O)N[C@@H]1C(=O)N2C(C(=O)O)=C(CSc3nnnn3C)CS[C@H]12)c1csc(N)n1 | – | 2.77% (inactive) |
| C[Si](C)(C)O[Si](C)(C)C | – | 0.861% (inactive) |
| O=C(O)CC/C=C\CC[C@@H]1[C@@H](N2CCCCC2)[C@@H](O)C[C@@H]1OCc1ccc(-c2ccccc2)cc1 | 0.501 µM (active) | – |
| C=CC[N+]1([C@H]2C[C@H]3[C@@H]4CC[C@H]5C[C@H](O)[C@@H](N6CCOCC6)C[C@]5(C)[C@H]4CC[C@]3(C)[C@H]2OC(C)=O)CCCC1 | – | 17.7% (inactive) |
| CCC(O)c1ccccc1 (stereo not given) | – | -14.7% (inactive) |
| NC(=O)[C@@H]1C[C@]2(NC(=O)NC2=O)c2cc(F)ccc2O1 | – | 11.6% (inactive) |
